The source of these data is PubChem BioAssay (NCATS).

Test [1] in a line: Quantitative highthroughput screen to assess conditional lethalithy of NOMO1 cells grown in RPMI1640 with untreated serum (RPMI+s) (AID 1963876). Also: nearly all actives have a fitted effect of over 35% in size. Also: potency is read from the fitted curve at half-maximal effect. The essentials: (§1)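 Each medium arm—HPLM with 10% dialyzed FBS, or RPMI1640 with 5 mM glucose and 10% untreated or dialyzed FBS—was screened against an 11-point, 3-fold compound titration for 48 h at 37 °C, with CellTiter-Glo luminescence as endpoint.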

Test [2] in a line: Quantitative highthroughput screen to assess conditional lethalithy of NOMO1 cells grown in RPMI1640 with dialyzed fetal bovine serum (RPMI+ds) (AID 1963877). Also: nearly all actives have a fitted effect of over 30% in size. Also: potency is read from the fitted curve at half-maximal effect. As to viability: series mostly up to about 46 µM. The essentials: as §1
A short description of test [3]: Quantitative highthroughput screen to assess conditional lethalithy of NOMO1 cells grown in Human Plasma-Like Medium with dialyzed fetal bovine serum (HPLM+ds) (AID 1963878). Also: nearly all actives have a fitted effect of over 35% in size. Also: potency is read from the fitted curve at half-maximal effect. The essentials:
as §1

Test [4] can be described thus: Quantitative highthroughput screen to assess conditional lethalithy of P12 Ichikawa cells grown in Human Plasma-Like Medium with dialyzed fetal bovine serum (HPLM+ds) (AID 1963879). Also: nearly all actives have a fitted effect of over 35% in size. Also: potency is read from the fitted curve at half-maximal effect. As to viability: series mostly up to about 46 µM. The settings on record: Potency: viability. A digest of the protocol: as §1
A short description of test [5]: Quantitative highthroughput screen to assess conditional lethalithy of P12 Ichikawa cells grown in RPMI1640 with untreated serum (RPMI+s) (AID 1963881). Also: nearly all actives have a fitted effect of over 35% in size. Also: potency is read from the fitted curve at half-maximal effect. As to viability: series mostly up to about 46 µM. Particulars: Potency: viability. The essentials:
as §1

The nature of test [6]: Quantitative highthroughput screen to assess conditional lethalithy of SEM cells grown in Human Plasma-Like Medium with dialyzed fetal bovine serum (HPLM+ds) (AID 1963882). Also: nearly all actives have a fitted effect of over 35% in size. Also: potency is read from the fitted curve at half-maximal effect. As to viability: series mostly up to about 46 µM. A digest of the protocol: as §1
A short description of test [7]: Quantitative highthroughput screen to assess conditional lethalithy of SEM cells grown in RPMI1640 with unreated serum (RPMI+s) (AID 1963883). Also: nearly all actives have a fitted effect of over 35% in size. Also: potency is read from the fitted curve at half-maximal effect. A digest of the protocol: as §1
The nature of test [8]: Quantitative highthroughput screen to assess conditional lethalithy of SEM cells grown in RPMI1640 with dialyzed fetal bovine serum (RPMI+ds) (AID 1963884). Also: nearly all actives have a fitted effect of over 35% in size. Also: potency is read from the fitted curve at half-maximal effect. As to viability: series mostly up to about 46 µM. A digest of the protocol:
as §1

A short description of test [9]: Cellular viability qHTS for adrenocortical cancer (ACC) cell line NCI-H295R (AID 1963990). Also: nearly all actives have a fitted effect of over 60% in size. A digest of the protocol:
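CellTiter-Glo ATP luminescence, read 48 h after compound addition, measured viability of NCI-H295R adrenocortical cells grown serum-free with ITS. Final concentrations spanned up to 46 uM. Data normalized to DMSO and doxorubicin, fitted for IC50 and maximal response.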

Results filed as inconclusive are left out. Calls of active or inactive are those of the source. Calls follow the shape of the dose curve; as a rule, active = well fitted curve in the direction sought with a large enough effect; inconclusive = small, poorly fitted or top-dose-only effect, or another doubt; inactive = no such curve, though single readings can be large; an effect the other way counts as inactive or inconclusive.

Turning to `CC(=O)Nc1cccc(-n2c(=O)n(C3CC3)c(=O)c3c(Nc4ccc(I)cc4F)n(C)c(=O)c(C)c32)c1`, the Potency was 0.332 µM (active) in test [1]; 0.209 µM (active) in [2]; 0.235 µM (active) in test [3]; 2.64 µM (active) in [4]; 3.72 µM (active) in test [5]; 2.35 µM (active) in [6]. Moreover, the Potency in test [7] was 1.48 µM (active); in test [8] it was 1.87 µM (active). For the same compound, the Potency result in test [9] is “inactive”.

As to `COc1cc(OC)cc(-c2ccc3ncc4ccc(=O)n(-c5ccc(N6CCNCC6)c(C(F)(F)F)c5)c4c3c2)c1`, the Potency entry in test [1] is “inactive”. Further, the Potency in [2] was 8.33 µM (active); in test [3], 14.8 µM (active); in test [4] it was 10.5 µM (active); in test [6], 14.8 µM (active); in test [7] it was 16.6 µM (active).

Turning to `NC(N)=Nc1nc(CSCCC(N)=NS(N)(=O)=O)cs1`, the Potency entry in test [1], in [2], in test [3], in test [4], in [5] and in test [6] was “inactive” in each case. In [8], the Potency result was “inactive”.

As for `CC(C=CC=C(C)C=CC1=C(C)CCCC1(C)C)=CC=CC=C(C)C=CC=C(C)C=CC1=C(C)CCCC1(C)C`, the Potency entry in test [1], in test [2], in test [3], in test [4], in [5] and in test [6] was “inactive” in each case. For the same compound, the Potency entry in [7] and in [8] was “inactive” each time.
